From PubChem BioAssay AID1421 (Emory University Molecular Libraries Screening Center, 2008)
Screen size: about 1,300 compounds; about 140 (11%) were called active. No rule for the calls is given here. A selection follows. Potency and affinity values are given separately.

molecular target: Prostaglandin E2 receptor EP2 subtype (Homo sapiens) (UniProt P43116); test: EP2 receptor modulators, dose response, cell-based, human EP2, PGE2 EC50 shift (AID 1421); conditions: EP2-expressing cells, PGE2 EC50 shift by compound; at 20 µM
Sequence (P43116 whole entry, looked up): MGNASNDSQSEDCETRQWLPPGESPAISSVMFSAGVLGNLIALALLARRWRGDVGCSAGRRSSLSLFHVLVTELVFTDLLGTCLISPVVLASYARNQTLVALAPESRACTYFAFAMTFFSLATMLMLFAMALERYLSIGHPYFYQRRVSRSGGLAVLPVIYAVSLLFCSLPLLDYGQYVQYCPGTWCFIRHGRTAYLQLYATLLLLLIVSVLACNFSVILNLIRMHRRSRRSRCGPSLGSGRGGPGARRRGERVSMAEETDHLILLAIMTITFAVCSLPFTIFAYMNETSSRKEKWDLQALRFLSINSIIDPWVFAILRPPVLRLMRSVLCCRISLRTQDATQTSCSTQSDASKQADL

PGE2 EC50 with compound, inactive:
FC(F)(F)c1nnc(-c2ccccc2)nc1Sc1ccccc1 720 pM
c1ccc(-c2n[nH]nc2-c2ccccc2)cc1 210 pM
CCN1C(=O)/C(=C2/C=CC=CN2C)SC1=S 940 pM
Nc1ccccc1CCCC(=O)O 940 pM
COc1cc2ccccc2cc1C(=O)NC(=S)Nc1cccc(C(=O)O)c1 6940 pM
Cc1sc(NC(=O)CN2CCOCC2)c(C(=O)c2ccccc2)c1C 630 pM
CC1CCCCN1C(=O)/C(=C\c1ccccc1)c1ccccc1 (stereo not given) 440 pM
O=C(Nc1ccccc1Oc1ccccc1)c1ccccc1F 170 pM
CCc1ccccc1NC(=S)N(Cc1ccco1)C(C)c1cccs1 (stereo not given) 380 pM
CCOC(=O)C1=C(N)OC(C)=C(C#N)C1c1ccco1 (stereo not given) 560 pM
S=c1[nH]nc(C2CCCCC2)n1Cc1ccccc1 390 pM
C=CCc1cc(C=O)cc(OC)c1OCc1ccc(Cl)cc1 920 pM
CNC(=O)NC(=O)CSc1nc(-c2cccs2)c(C#N)c(=O)[nH]1 15800 pM
CC(Cc1ccccc1)NC(=O)C1(c2ccccc2)CCOCC1 (stereo not given) 1120 pM
CCOC(=O)c1cnc2c(c(C)nn2C)c1Oc1ccc(Cl)cc1 520 pM
C=CCn1c(=O)c(C(=O)NCCc2ccccc2)c(O)c2ccccc21 500 pM
CC(C)Cc1nc(SCc2cccnc2)c2c(=O)n(C)c(=O)n(C)c2n1 370 pM
Cc1ccc2nc(SCC(=O)NCc3ccco3)c(C)cc2c1 500 pM
COc1cc(OC)c2c(OC)c(-c3ccc4c(c3)OCO4)c(=O)oc2c1 390 pM
CCC1C/C(=C/c2ccco2)C(=O)/C(=C/c2ccco2)C1 (stereo not given) 690 pM
Cc1cc(C)c(S(=O)(=O)c2ccccc2)c(OC(=O)c2c(Cl)cc(Cl)cc2Cl)n1 380 pM
c1ccc(CCc2cccnc2)nc1 800 pM
Cc1noc(C)c1CSc1ncnc2sc3c(c12)CCCCC3 420 pM
Cc1noc(C)c1CSc1ncnc2sc3c(c12)CCC(C)C3 (stereo not given) 400 pM
CC(=O)O[C@H]1C[C@@H](OC(C)=O)C(C)(C)C2C[C@@H](OC(C)=O)[C@]3(C)C([C@H](OC(C)=O)C[C@@]4(C)[C@H](c5ccoc5)OC(=O)[C@H]5O[C@]543)[C@]21C (stereo not given in full) 320 pM
Cc1ccc(C)n1-n1cnc2scc(-c3cccs3)c2c1=O 290 pM
COC(=O)c1sccc1NC(=O)c1cc2c(s1)CCCC2 500 pM
COc1ccc(Cc2n[nH]c(=S)n2Cc2ccccc2)cc1Cl 570 pM
CCOC(=O)c1c(NC(=O)Cc2cccs2)sc(C)c1C 530 pM
COC(=O)c1c(NC(=O)c2ccc(Br)s2)sc2c1CCC2 420 pM
CCOC(=O)c1c(/N=C/C2C(=O)CCCC2=O)sc2c1CCCC2 360 pM
COC(=O)c1c(NC(=O)Cc2cccs2)sc2c1CCCC2 490 pM
CCOC(=O)c1c(NC(=O)c2cccs2)sc2c1CCN(C(=O)OCC)C2 430 pM
CCOC(=O)c1c(NC(=O)CN2CCN(C(=O)c3ccco3)CC2)sc2c1CCCC2 590 pM
CCOC(=O)Nc1sc2c(c1C(=O)OCC)CCC2 570 pM
CCOC(=O)c1c(NC(=O)c2ccc(Br)o2)sc(C)c1CC 270 pM
Cc1cccc(/N=C/c2c(O)ccc3oc4c(c23)CCCC4)n1 1210 pM
C=CCSc1nc2ccsc2c(=O)n1-c1ccccc1 370 pM
Oc1ccc(/C=N/N2CCN(C3c4ccccc4-c4ccccc43)CC2)c(O)c1 250 pM
COc1cc(NC(=S)NC(=O)c2cc(C)cc(C)c2)ccc1NC(=O)c1cccs1 300 pM
O=S(=O)(c1cccs1)N1CN(Cc2cccs2)c2nc3ccccc3nc21 450 pM
CCOC(=O)c1c(NC(=O)CN(CC)CC)sc2c1CCN(C(=O)OCC)C2 290 pM
CCOC(=O)c1c(N)nn(C(=O)C(C)(C)C)c1-c1ccccc1 110 pM
Cc1cc(NC(=O)c2cc(-c3ccncc3)nc3c(C)cccc23)no1 920 pM
CCOC(=O)c1c(NC(=O)COC(=O)Cn2c(C)nc3ccccc32)sc2c1CCCC2 550 pM
CCOC(=O)c1c(NC(=O)c2ccc(N3C(=O)[C@@H]4[C@H](C3=O)[C@H]3C=C[C@@H]4C3)cc2)sc2c1CC(C)CC2 (stereo not given in full) 470 pM
COC(=O)c1c(NC(=S)NN2CCOCC2)sc2c1CCCC2 390 pM
CCOC(=O)c1c(NC(=O)c2ccn(CC)n2)sc2c1CCCC2 330 pM
CC(=O)Nc1sc2c(c1C(c1cccs1)N1CCOCC1)CCCC2 (stereo not given) 330 pM
COC(=O)c1c(NC(=O)c2ccccc2N(C)S(=O)(=O)c2ccccc2)sc2c1CCCC2 380 pM
CCOC(=O)c1c(NC(=O)Cn2nnc3ccccc32)sc2c1CCC(C)C2 (stereo not given) 530 pM
CCOc1ccccc1COC(=O)c1cccc(-n2cnnn2)c1 540 pM
C/C(Cl)=C/Cn1c(SC(C)C)nc2c1c(=O)[nH]c(=O)n2C 830 pM
NS(=O)(=O)c1ccc(NCc2cnc3ccccc3n2)cc1 1130 pM
Cc1ccccc1/C=C/c1nc2ccccc2c(=O)n1CCc1ccccc1 190 pM
COc1cc(C2Oc3cc(C4Oc5cc(O)cc(O)c5C(=O)C4O)ccc3OC2CO)ccc1O (stereo not given) 1940 pM
CCCCC(=O)Nc1sc2c(c1C(=O)OCC)CCC(C=O)=C2Cl 1750 pM
CCOC(=O)c1c(-c2cccs2)csc1NC(=O)CN1CCOCC1 2480 pM
CCCC/C(=N\NC(=O)c1ccc(Br)o1)c1ccccc1 600 pM
COc1cc2cc(Br)cc(Br)c2nc1C 1200 pM
CCC1CCc2c(sc3ncnc(N4CCOCC4)c23)C1 (stereo not given) 420 pM
Cc1sc(NC(=O)c2cccs2)c(C(=O)OC(C)C)c1C 270 pM
CCOC(=O)c1c(NC(=O)c2cccs2)sc2c1CCCC2 750 pM
N#CCSc1nc2ccccc2c(=O)n1C1CCCCC1 680 pM
O=C(OCc1ccc(Cl)cc1)c1ccccc1C(=O)c1ccccc1 410 pM
O=C(c1ccccc1)N1N=C(c2ccccc2)CC1c1ccccc1O (stereo not given) 270 pM
O=C(Nc1nc(-c2cccs2)c(-c2ccccc2)s1)c1ccco1 720 pM
COc1ccc(-c2nc(NC(C)=O)sc2-c2ccc(OC)cc2)cc1 570 pM
CCCCCOC(=O)c1[nH]c2c(c1C)C(=O)C(C(=O)OC)C(C)C2 (stereo not given) 880 pM
Nc1cccc(OCc2nc(N)nc(N)c2-c2ccc(Cl)cc2)c1 920 pM
CCc1c(-c2n[nH]c(=S)n2Cc2ccccc2)csc1C 320 pM
C=CCOc1nc(-c2ccncc2)nc2ccccc12 270 pM
CCOC(=O)CN(C(=O)CSc1nnc(Cc2ccccc2)n1-c1ccc(C)cc1)c1ccccc1 470 pM
Cc1ccc(C)c(CN2C(=O)C(C)Oc3ccc(C)cc32)c1 (stereo not given) 300 pM
CCOc1nc(-c2ccccc2O)nc2ccccc12 320 pM
Oc1ccccc1-c1nc(N2CCCC2)c2ccccc2n1 300 pM
CCCC(=O)Nc1ccccc1Sc1ncnc2scc(-c3ccccc3)c12 740 pM
CCCCC(CC)CN1CN(CC(CC)CCCC)CC(C)(N)C1 (stereo not given) 750 pM
OCCCNc1nc(-c2ccc(Br)cc2)nnc1-c1ccc(Cl)cc1 1430 pM
COc1ccc(-n2c(COc3cccc4ccccc34)nnc2SCC#N)cc1 490 pM
NCCc1c(-c2ccccc2)n(-c2ccccc2)c2ccccc12 410 pM
FC(F)(F)c1cccc(/C=N/NC(=S)NC2CCCCC2)c1 4200 pM
O=C(CC(Sc1ccccc1)c1cccs1)c1ccco1 (stereo not given) 410 pM
CCn1c2ccccc2c2cc([N+](=O)[O-])ccc21 380 pM
CCn1c2ccccc2c2nc3ccccc3nc21 630 pM
CC(C)n1c2ccccc2c2nc3ccccc3nc21 410 pM
CCCSc1nc(N2CCOCC2)c2c(c1C#N)CCCC2 340 pM
Cc1ccc2cccc(NC(=O)c3ccc(Br)o3)c2n1 120 pM
Cc1cccc(-c2nc(=S)c3c(n2Cc2ccco2)CCCC3)c1 550 pM
CN(CC(=O)Nc1ccccc1Oc1ccccc1)Cc1ccccc1F 300 pM
COc1ccccc1CN(C)CC(=O)Nc1ccccc1-c1ccccc1 720 pM
CC(C)c1nc(SCc2c(F)cccc2Cl)c2c(=O)n(C)c(=O)n(C)c2n1 230 pM
CC1CN(c2nc3ccccc3cc2-c2ccccc2)CC(C)O1 (stereo not given) 310 pM
CCCc1cc(-c2n[nH]c(=S)n2Cc2ccccc2)cs1 760 pM
CCCCn1c(-c2csc(CCC)c2)n[nH]c1=S 430 pM
